Values without a mark were called inactive. Where a call stands in place of a potency, no number is given. The source made the active and inactive calls. Calls come from the whole dose curve.
target: Gonadotropin-releasing hormone receptor (Homo sapiens) (UniProt P30968); test: Human gonadotropin-releasing hormone receptor (GnRHR) small molecule agonists, calcium flux assay in GnRHR-HEK293 cells (AID 1920063); details: calcium flux fluorescence, agonist mode; series mostly up to 57.6 µM; note: nearly all actives have a fitted effect of over 35% in size
Sequence (P30968 whole entry, looked up): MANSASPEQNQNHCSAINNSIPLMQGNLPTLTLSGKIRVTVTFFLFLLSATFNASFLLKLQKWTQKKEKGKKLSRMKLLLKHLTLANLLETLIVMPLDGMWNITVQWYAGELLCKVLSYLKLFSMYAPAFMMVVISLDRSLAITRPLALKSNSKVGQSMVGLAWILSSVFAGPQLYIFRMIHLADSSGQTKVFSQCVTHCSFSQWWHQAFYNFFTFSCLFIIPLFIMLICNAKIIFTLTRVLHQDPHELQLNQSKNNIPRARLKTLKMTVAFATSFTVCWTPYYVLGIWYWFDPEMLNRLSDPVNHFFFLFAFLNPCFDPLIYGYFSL
Excerpt: National Center for Advancing Translational Sciences [NCATS]
Division of Preclinical Innovation [DPI]
U.S. Environmental Protection Agency [EPA]
National Institutes of Environmental Health Sciences [NIEHS]
National Toxicology Program [NTP]
U.S. Food and Drug Administration [FDA]
Gonadotropin-releasing hormone receptor (GnRHR) is a G-protein-coupled receptor (GPCR) and acts (through phospholipase C) to increase intracellular inositol trisphosphate and then release intracellular calcium stores. Cell-based GnRHR-Hek293 calcium influx assay is using HEK293 cells that have been genetically engineered to express the human GnRHR, which activity can be measured by calcium signaling. A compound/drug can activate (agonist) GnRHR that can be monitored by levels of intracellular calcium.
GnRHR-HEK293 cells developed by Codex Corp contain human GnRHR reporter gene, which was stably integrated into HEK 293 cells. The compound activation can be detected by fluorescence intensity via calcium flux assay. This cell line has been used to screen the Tox21 10K compound library to identify GnRHR agonists.
GnRHR-Hek293 cells were dispensed at 1500cells/4uL/well in 1536-well black wall/clear bottom plates using a multidrop dispenser. After the assay plates were incubated at a 37 C/5% CO2 incubator for 18 hours, 4 uL of Calcium Dye Solution was added to each well. The plates were incubated at 37 C for 1 hour. For agonist mode, 23 nL of compounds dissolved in DMSO, positive controls or DMSO only was transferred to the assay plate by a pin tool station. The fluorescence intensity in the plates was measured using FDSS 7000EX kinetic plate reader with a filter set of Ex/Em=480/540 for 3 min at 1 sec intervals. Each test compound was measured at 15 concentrations and in triplicates.
Potency is the fitted concentration of half-maximal effect.

Q: `CCCCCCCCCCCCCCBr` was tested. Which Potency did it give?
A: Its Potency is “inactive”.

Q: For `CC1(N)CCC(C(C)(C)N)CC1` (stereo not given), which Potency is on record?
A: Its Potency is “inactive”.

Q: How did the Potency turn out when `CC(C)(O)c1ccc(CNC(=O)c2cccnc2Oc2ccc3nonc3c2)cc1` was run?
A: The Potency was “inactive”.

Q: Which Potency does the source give for `CCCCCCCC[Si](OCC)(OCC)OCC` here?
A: Its Potency is “inactive”.

Q: For `O=C(CO)[C@@H](O)[C@H](O)[C@H](O)CO`, which Potency is on record?
A: Its Potency is “inactive”.

Q: With `O=S(=O)(O)c1ccc(N=Nc2c(O)ccc3ccccc23)cc1` as the molecule, how does the Potency read?
A: The Potency was “inactive”.

Q: How did the Potency turn out when `O=C(Nc1cccc2c(=O)cc(-c3nn[nH]n3)oc12)c1ccc(OCCCCc2ccccc2)cc1` was run?
A: Its Potency is “inactive”.

Q: How did the Potency turn out when `COc1c(C)c2c(c(O)c1C/C=C(\C)CCC(=O)OCCN1CCOCC1)C(=O)OC2` was run?
A: The Potency was “inactive”.

Q: How did the Potency turn out when `CCCCN(CCCC)C(=O)N(CCCC)CCCC` was run?
A: The Potency was “inactive”.

Q: For `CC(C)(C)C(=O)O`, which Potency is on record?
A: The Potency was “inactive”.

Q: `O=C(O)Cn1c(C(=O)Nc2nc(-c3ccccc3Cl)cs2)cc2ccccc21` was tested. Which Potency did it give?
A: The Potency was 3.38 µM (active).

Q: With `O=C(OOC(=O)c1ccccc1)c1ccccc1` as the molecule, how does the Potency read?
A: The Potency was “inactive”.

Q: With `OC[C@@H](O)[C@H](O)[C@@H](O)[C@@H](O)CO` as the molecule, how does the Potency read?
A: Its Potency is “inactive”.

Q: `O=C(CCCl)NCc1ccccc1` was tested. Which Potency did it give?
A: Its Potency is “inactive”.

Q: How did the Potency turn out when `O=C(O)COCC(=O)O` was run?
A: The Potency was “inactive”.

Q: `OC[C@@H](O)[C@@H](O)CO` was tested. Which Potency did it give?
A: The Potency was “inactive”.

Q: For `Cc1[nH]cnc1CN1CCc2c(c3ccccc3n2C)C1=O`, which Potency is on record?
A: Its Potency is “inactive”.

Q: With `NS(=O)(=O)c1cc2c(cc1Cl)NC(C(Cl)Cl)NS2(=O)=O` (stereo not given) as the molecule, how does the Potency read?
A: Its Potency is “inactive”.

Q: For `CCCCCCCC/C=C/C(=O)O`, which Potency is on record?
A: Its Potency is “inactive”.

Q: Which Potency does the source give for `Cc1cc(O)ccc1N` here?
A: The Potency was “inactive”.

Q: For `CCCCCCOC(=O)CCCCC`, which Potency is on record?
A: Its Potency is “inactive”.

Q: Which Potency does the source give for `OCCCCC(O)CO` (stereo not given) here?
A: Its Potency is “inactive”.

Q: For `O=c1[nH]sc2cc(Cl)ccc12`, which Potency is on record?
A: The Potency was “inactive”.

Q: For `O=C(O)c1cc(O)c2c(c1)C(=O)c1cccc(O)c1C2=O`, which Potency is on record?
A: The Potency was “inactive”.

Q: How did the Potency turn out when `C[n+]1ccccc1/C=N/O` was run?
A: Its Potency is “inactive”.

Q: With `CC(C)C[C@@H](N)C(=O)O` as the molecule, how does the activity change read?
A: Its activity change is 0.203% [at 11.8 µM, active compounds read high].

Q: `COc1ccccc1OCC(O)CN1CCN(CC(=O)Nc2c(C)cccc2C)CC1` (stereo not given) was tested. Which Potency did it give?
A: The Potency was “inactive”.

Q: With `CC1(C)OC[C@@H](COC(=O)CCc2ccc(OC[C@@H](O)CNCCNC(=O)N3CCOCC3)cc2)O1` as the molecule, how does the Potency read?
A: Its Potency is “inactive”.

Q: Which Potency does the source give for `CC(C)COC(=O)COc1cc(Cl)c(Cl)cc1Cl` here?
A: The Potency was “inactive”.

Q: `CCC(Cc1ccccc1)(C(=O)c1ccc(N2CCOCC2)cc1)N(C)C` (stereo not given) was tested. Which Potency did it give?
A: Its Potency is “inactive”.

Q: Which Potency does the source give for `CN1CCC(=C2c3ccccc3CC(=O)c3sccc32)CC1` here?
A: Its Potency is “inactive”.

Q: `CCOC(=O)CC(=O)c1cc(F)c(Cl)nc1Cl` was tested. Which Potency did it give?
A: Its Potency is “inactive”.

Q: For `CCCCN1CCCC[C@H]1C(=O)Nc1c(C)cccc1C`, which Potency is on record?
A: The Potency was “inactive”.

Q: With `CCCCCCCCCCC(=O)O` as the molecule, how does the Potency read?
A: The Potency was “inactive”.

Q: For `CC(C)c1ccc(C(=O)N=C(N)N)cc1S(C)(=O)=O`, which Potency is on record?
A: Its Potency is “inactive”.

Q: `Clc1cc(Cl)cc(Cl)c1` was tested. Which Potency did it give?
A: Its Potency is “inactive”.

Q: `CCOC(=O)CC` was tested. Which Potency did it give?
A: Its Potency is “inactive”.

Q: With `CCCCCCCCCC=O` as the molecule, how does the Potency read?
A: Its Potency is “inactive”.

Q: Which Potency does the source give for `CCC1(CO)COCOC1` here?
A: Its Potency is “inactive”.

Q: `CCCCS` was tested. Which Potency did it give?
A: Its Potency is “inactive”.
